Among the data in PubChem BioAssay (Tox21) are Potency values, retold here.

Each structure is given as a SMILES string. Several values for one entry are separate records, joined by “and”; a condition that tells them apart may be missing. Equal entries are not always repeated. Inconclusive results are not listed. Where a call stands in place of a potency, no number is given. Activity calls are given as the source filed them. The call rests on the fitted dose curve.
Potency means the concentration at half of the fitted maximal effect.

The nature of this assay: p53 small molecule agonists, cell-based qHTS assay with rat liver microsomes: qHTS cell viability counter screen (AID 1963580). Further: nearly all actives have a fitted effect of over 45% in size. Particulars: p53RE-bla HCT-116 + rat microsomes, ATP viability, 16 h; series mostly up to 66 µM. The source says:
National Center for Advancing Translational Sciences [NCATS]
Division of Preclinical Innovation [DPI]
U.S. Environmental Protection Agency [EPA]
National Institutes of Environmental Health Sciences [NIEHS]
National Toxicology Program [NTP]
U.S. Food and Drug Administration [FDA]
p53, a tumor suppressor protein, is activated following cellular insult, including DNA damage and other cellular stresses. The activation of p53 regulates cell fate by inducing DNA repair, cell cycle arrest, apoptosis, or cellular senescence. The activation of p53, therefore, is a good indicator of DNA damage and other cellular stresses. The CellSensor p53RE-bla HCT-116 cell line contains a stably integrated beta-lactamase reporter gene under control of the p53 response elements. The activation of the reporter gene under culture conditions can be detected by fluorescence intensity. This cell line was used to screen the Tox21 10K compound library in the condition of presence of rat liver microsomes and to identify agonists that activate the p53 signaling pathway after in vitro metabolic activation (Ooka et al., Archive of Toxicology 96:1975-1987, 2022). The cytotoxicity of the Tox21 compound library against the p53 RE-bla HCT-116 cell line was tested in parallel by measuring the intra cellular ATP content in the same wells.
Tox21 Assay Protocol Summary:
The p53RE-bla cells were dispensed at 4,000cells/3ul/well in 1536-well black-clear bottom plates. After the assay plates were incubated at 37 C, 5% CO2 incubator for 5 hours, 23 nL of compounds dissolved in DMSO, positive controls or DMSO only was transferred to the assay plate. Following compound addition, 3 uL of rat liver microsomes (Molecular Toxicology, Boone, NC) at final concentration of 0.5 mg/mL and 1uL of B-Nicotinamide adenine dinucleotide 2'-phosphate (NADPH) at final concentration of 0.5 mg/mL were transferred to the assay plate. The plates were incubated at 37 C for 16 hours. 1 uL of LiveBLAzer detection mixture was added to each well and the plates were incubated at room temperature in the dark for 2 h. Fluorescence intensity at 460 and 530 nm emission and 405 nm excitation were measured by an Envision plate reader. For cell viability readout that measures cytotoxicity, 4 ul/well of CellTiter-Glo reagent was added into the assay plates using a Flying Reagent Dispenser. After 30 min incubation at room temperature, the luminescence intensity in the plates was measured using a ViewLux plate reader.
With `O=C(O)c1ccccn1`, the Potency entry was “inactive”.

On to `ClCOCCl`, for which the Potency result was “inactive”.

For `O=C(NC(=O)c1ccccc1Cl)Nc1ccc(OC(F)(F)F)cc1`, the Potency result was “inactive”.

As to `CC(C)OC(=O)Nc1ccccc1`, the Potency result is “inactive”.

As for `c1cc2c(c(N3CCNCC3)c1)OCCO2`, the Potency result is “inactive”.

With `CCN(CC)C(=O)/C(Cl)=C(\C)OP(=O)(OC)OC`, the Potency result is “inactive”.

Turning to `CCOP(=S)(OCC)Oc1ccc2c(C)c(Cl)c(=O)oc2c1`, the Potency result was “inactive”.

Regarding `Nc1c(Oc2ccccc2)cc(O)c2c1C(=O)c1ccccc1C2=O`, the Potency entry is “inactive”.

`[Cl-].[Cl-].[Hg+2]`: the Potency is 16.2 µM (active) and 4.08 µM (active).

In the case of `CC1(C)[C@H](C(=O)O[C@H](C#N)c2cccc(Oc3ccccc3)c2)[C@@H]1/C=C(\Cl)C(F)(F)F`, the Potency entry is “inactive”.

With `CNC(=O)Oc1cccc2c1OC(C)(C)O2`, the Potency result is “inactive”.

On to `CC(C)C1(C)N=C(c2ncccc2C(=O)O)NC1=O` (stereo not given), for which the Potency entry was “inactive”.

Turning to `Cn1cc(-c2ccccc2)c(=O)c(-c2cccc(C(F)(F)F)c2)c1`, the Potency result was “inactive”.

Consider `COP(=S)(OC)Oc1ccc(S(=O)(=O)N(C)C)cc1`, for which the Potency result was “inactive”.

For the molecule `NC(=O)OCCCc1ccccc1`, the Potency entry was “inactive”.

On to `CCCCCCCCCCCCOS(=O)(=O)O`, for which the Potency entry was “inactive”.

With `COc1ccc(N)cc1N`, the Potency entry was “inactive”.

For the molecule `CC(C)C(C)(N)C#N` (stereo not given), the Potency result is “inactive”.

`CC1(C)CC(=O)CC(C)(C)N1[O]`: the Potency entry is “inactive”.

Consider `CCOC(=O)Nc1cccc(OC(=O)Nc2ccccc2)c1`, for which the Potency result was “inactive”.

`CCC(C)c1cc([N+](=O)[O-])cc([N+](=O)[O-])c1O` (stereo not given): the Potency result was “inactive”.

For `CCOC(=O)c1ccccc1C(=O)OCC`, the Potency entry was “inactive”.

As to `Cc1ccc(Cl)c(O)c1`, the Potency entry was “inactive”.

Regarding `CCCCCCOC(=O)c1ccccc1C(=O)OCCCCCC`, the Potency result is “inactive”.

Take `O=C(Nc1ccc(Br)cc1)c1cc(Br)cc(Br)c1O`: the Potency result was “inactive”.

As for `CCOP(OCC)OCC`, the Potency entry is “inactive”.

For `[O]=[Cr][O][Cr]=[O]`, the Potency result is “inactive”.

On to `NC(=O)CF`, for which the Potency entry was “inactive”.

For the molecule `CC(Cl)Cl`, the Potency result was “inactive”.

Consider `CCCCOCCOC(C)=O`, for which the Potency entry is “inactive”.

`CCN(CC)C1CCCCC1`: the Potency entry is “inactive”.

Consider `COc1ccc2c3c1O[C@H]1[C@H](O)CC[C@H]4[C@@H](C2)N(C)CC[C@@]341`, for which the Potency entry was “inactive”.

`CN(C)c1nc(=O)n(C2CCCCC2)c(=O)n1C`: the Potency result was “inactive”.

Consider `C[Si](Cn1cncn1)(c1ccc(F)cc1)c1ccc(F)cc1`, for which the Potency result is “inactive”.

For the molecule `CCCCC(CC)COC(=O)c1ccc(C(=O)OCC(CC)CCCC)c(C(=O)OCC(CC)CCCC)c1` (stereo not given), the Potency entry is “inactive”.

As to `CCCC(=O)Cl`, the Potency result was “inactive”.

With `CCNc1nc(NCC)nc(SC)n1`, the Potency result was “inactive”.

Turning to `N#CC1(N=NC2(C#N)CCCCC2)CCCCC1`, the Potency entry was “inactive”.

For `CC(C)(C)OOC(C)(C)C`, the Potency result was “inactive”.

For `CC(C)(O)C#N`, the Potency entry is “inactive”.
